A number with no mark means an inactive call. Results filed as inconclusive are left out. Where a call stands in place of a potency, no number is given. Calls of active or inactive are those of the source. Unless noted, calls follow the shape of the full dose curve.
Experiments:
[1] = Nuclear factor erythroid 2-related factor 2/antioxidant responsive element (Nrf2/ARE) small molecule agonists: qHTS cell viability counter screen in human keratinocytes (AID 1919968; active = well fitted curve in the direction sought with a large enough effect in the repeat runs; an effect the other way counts as inactive or inconclusive; also: nearly all actives have a fitted effect of over 55% in size; also: potency is read from the fitted curve at half-maximal effect)
How it was run: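 HaCaT ARE reporter line, 1,500 cells/well; 5 h settle, 37 C/5% CO2; cpd in DMSO pinned; 23 h exposure; CellTiter-Fluor, 1 h; fluorescence.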

[2] = biological target: Gonadotropin-releasing hormone receptor (Homo sapiens) (UniProt P30968); assay: Human gonadotropin-releasing hormone receptor (GnRHR) small molecule agonists, calcium flux assay in GnRHR-HEK293 cells (AID 1920063); also: nearly all actives have a fitted effect of over 35% in size
How it was run: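 GnRHR-HEK293, 1500 cells/well, 18 h 37 C/5% CO2; Ca dye 1 h 37 C; cpd pinned (DMSO), agonist mode; kinetic FL 480/540, 3 min, 1 s reads; 15 conc, n=3.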

[3] = biological target: KiSS-1 receptor (Homo sapiens) (UniProt Q969F8); assay: Human kisspeptin (KISS1R) small molecule agonists, calcium flux assay in KISS1R-HEK293 cells (AID 1920064; active = well fitted curve in the direction sought with a large enough effect in the repeat runs; an effect the other way counts as inactive or inconclusive)
How it was run: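 Stable human KISS1R HEK293 line; 18 h plating, 37 C/5% CO2; calcium dye 1 h 37 C; compound pin transfer; kinetic fluorescence Ex/Em 480/540, 3 min.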

[4] = G protein-coupled receptor (GPCR) small molecule agonists, calcium flux assay: HEK293 wild type cell line counter screen (AID 1920065)
How it was run: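 Kinetic fluorescence at Ex/Em 480/540, recorded every second over 3 min, served as the read-out after compound addition. Each compound was tested at 15 concentrations in triplicate on cells pre-loaded with calcium dye for 1 h.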

[5] = p53 small molecule agonists, cell-based qHTS assay with human liver microsomes (AID 1963577);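 also: p53 response element beta-lactamase reporter cells with liver microsomes plus NADPH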
How it was run: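 Metabolically competent format: test substances, human liver microsomes and NADPH (both 0.5 mg/mL final) incubated with p53RE-bla cells 16 h at 37 C. Beta-lactamase reporter signal then quantified by fluorescence.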

[6] = p53 small molecule agonists, cell-based qHTS assay with rat liver microsomes (AID 1963578)
How it was run: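 Each plate received p53RE-bla cells, then compound, then rat liver microsomes and NADPH (both 0.5 mg/mL final). Plates were held 16 h at 37 C, and beta-lactamase activity was detected with LiveBLAzer over 2 h.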

[7] = p53 small molecule agonists, cell-based qHTS assay with rat liver microsomes: qHTS cell viability counter screen (AID 1963580); also: nearly all actives have a fitted effect of over 45% in size
How it was run: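 Intracellular ATP, by CellTiter-Glo luminescence, defines viability. HCT-116 p53RE-bla cells, 4,000 per well, were compound-treated in the presence of rat liver microsomes and NADPH for 16 h at 37 C.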

[8] = biological target: 5-hydroxytryptamine receptor 2A (Homo sapiens) (UniProt P28223); assay: 5-hydroxytryptamine receptor 2A (HTR2A) small molecule agonists, cell-based qHTS assay (AID 1963587); also: nearly all actives have a fitted effect of over 30% in size
How it was run: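 Kinetic calcium-flux fluorescence (2 min, 1 sec intervals) after compound addition in agonist mode. HTR2A-CHO cells were cultured 18 h, then dye-loaded 1 h at 37 C.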

[9] = biological target: Muscarinic acetylcholine receptor M1 (Homo sapiens) (UniProt P11229); assay: Cholinergic receptor muscarinic 1 (CHRM1) small molecule antagonists, cell-based qHTS assay (AID 1963588); also: nearly all actives have a fitted effect of over 40% in size; also: potency is read from the fitted curve at half-maximal effect
How it was run: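 CHRM1-CHO calcium-flux assay, antagonist mode. Cells were seeded 18 h, dye-loaded 1 h at 37 C and given compound for 5 min at RT, then acetylcholine was added at 50nM. FDSS fluorescence was read 3 min; 15 concentrations, three runs.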

[10] = biological target: Muscarinic acetylcholine receptor M1 (Homo sapiens) (UniProt P11229); assay: Cholinergic receptor muscarinic 1 (CHRM1) small molecule agonists, cell-based qHTS assay (AID 1963589); also: nearly all actives have a fitted effect of over 35% in size
How it was run: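 Human M1 in stable CHO line; 18 h plating, 1 h dye load 37 C; cpd added (agonist mode); Ca2+ fluorescence kinetic read, 1 s intervals; 15 conc, 3 runs.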

[11] = cAMP Responsive Elements (CRE) small molecule agonists, cell-based qHTS assay (AID 1963590)
How it was run: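 HEK 293T CRE-bla, 2,000 cells/well, 18 h preincubation 37 C/5% CO2; cpds (DMSO) pinned, 3 h; LiveBLAzer B/G FRET substrate, 2 h RT.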

[12] = cAMP Responsive Elements (CRE) small molecule antagonists, cell-based qHTS assay (AID 1963591; active = well fitted inhibition curve with a large enough effect in the signal ratio in the repeat runs, not every such curve was filed as active; the % refers to the signal ratio)
How it was run: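 Beta-lactamase reporter read by FRET substrate (LiveBLAzer B/G) after 2 h at room temperature. CRE-bla HEK293T cells had received compound plus 0.25 uM (final) NKH477 for 3 h at 37 °C.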

[13] = biological target: D(2) dopamine receptor (Homo sapiens) (UniProt P14416); assay: Dopamine D2 receptor (DRD2) small molecule agonists, cell-based qHTS assay (AID 1963594); also: nearly all actives have a fitted effect of over 35% in size
How it was run: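 cAMP accumulation in DRD2-HEK293 cells measured by HTRF after 1 h detection; compounds added 10 min before NKH477 (200nM […]) forskolin-analogue stimulation, 30 min at room temperature, with Ro20-1724 present at 0.1 mM final.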

[14] = biological target: D(2) dopamine receptor (Homo sapiens) (UniProt P14416); assay: Dopamine D2 receptor (DRD2) small molecule antagonists, cell-based qHTS assay (AID 1963595; active = well fitted inhibition curve with a large enough effect in the signal ratio in the repeat runs, with a control signal flat; the % refers to the signal ratio)
How it was run: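 Readout: HTRF cAMP, cAMP-d2 competing with cellular cAMP for anti-cAMP cryptate, read after 1 h. Cells: DRD2-HEK293. Conditions: 0.1 mM Ro20-1724, 12 nM quinpirole, 200 nM NKH477, 30 min RT.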

[15] = p53 small molecule agonists, cell-based qHTS assay with human liver microsomes: qHTS cell viability counter screen (AID 1963579); also: nearly all actives have a fitted effect of over 45% in size
How it was run: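 Tox21 library compounds, delivered from DMSO stocks, were tested on p53RE-bla cells together with 0.5 mg/mL human liver microsomes and 0.5 mg/mL NADPH (final) over 16 h at 37 C; CellTiter-Glo luminescence served as the cytotoxicity measure.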

[16] = biological target: 5-hydroxytryptamine receptor 2A (Homo sapiens) (UniProt P28223); assay: 5-hydroxytryptamine receptor 2A (HTR2A) small molecule antagonists, cell-based qHTS assay (AID 1963586); also: nearly all actives have a fitted effect of over 45% in size
How it was run: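 Antagonist-mode intracellular calcium assay: DOI (4 nM) added after 5 min compound pre-incubation at room temperature to dye-loaded HTR2A-CHO cells. Fluorescence followed for 3 min, sampled every second.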

[17] = p53 small molecule agonists, cell-based qHTS assay (AID 1963582; active = well fitted activation curve with a large enough effect in the signal ratio in the repeat runs, not every such curve was filed as active; the % refers to the signal ratio; also: potency is read from the fitted curve at half-maximal effect)
How it was run: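 Reporter line: p53RE-bla. Pre-incubation 5 h, 37 C, 5% CO2; compound (DMSO, pin tool) 16 h, 37 C; B/G FRET substrate 2 h RT; fluorescence intensity read.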

[18] = biological target: Beta-2 adrenergic receptor (Homo sapiens) (UniProt P07550); assay: Adrenergic beta2 receptor (ADRB2) small molecule antagonists, cell-based qHTS assay (AID 1963592); also: series mostly up to about 92 µM; nearly all actives have a fitted effect of over 50% in size
How it was run: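 Cells (CHO, stable ADRB2 overexpression) incubated 18-20hr at 37C; compounds added from DMSO; agonist mix (1nM isoproterenol, 100uM IBMX, 25uM Ro-20-1724) added; 0.5hr RT; d2-cAMP and anti-cAMP-cryptate added; 1hr RT; 665/615 nm read.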

[19] = p53 small molecule agonists, cell-based qHTS assay: qHTS cell viability counter screen (AID 1963581); also: nearly all actives have a fitted effect of over 45% in size
How it was run: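 HCT-116 p53RE-bla cells, 4,000/well, plated 5 h before compound pin transfer; 16 h at 37 C; bla substrate 2 h RT; then CellTiter-Glo, 30 min RT, luminescence.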

[20] = biological target: Beta-2 adrenergic receptor (Homo sapiens) (UniProt P07550); assay: Adrenergic beta2 receptor (ADRB2) small molecule agonists, cell-based qHTS assay (AID 1963593);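 also: CHO cells stably overexpressing human ADRB2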
How it was run: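 CHO cells stably over-expressing ADRB2 were plated overnight at 37C, then dosed with compounds plus a stimulation mix containing 100uM IBMX and 25uM Ro-20-1724 for 0.5hr at room temperature. cAMP was measured by HTRF competition, 1hr.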

Sequence of 5-hydroxytryptamine receptor 2A (Homo sapiens) (P28223 whole entry, looked up): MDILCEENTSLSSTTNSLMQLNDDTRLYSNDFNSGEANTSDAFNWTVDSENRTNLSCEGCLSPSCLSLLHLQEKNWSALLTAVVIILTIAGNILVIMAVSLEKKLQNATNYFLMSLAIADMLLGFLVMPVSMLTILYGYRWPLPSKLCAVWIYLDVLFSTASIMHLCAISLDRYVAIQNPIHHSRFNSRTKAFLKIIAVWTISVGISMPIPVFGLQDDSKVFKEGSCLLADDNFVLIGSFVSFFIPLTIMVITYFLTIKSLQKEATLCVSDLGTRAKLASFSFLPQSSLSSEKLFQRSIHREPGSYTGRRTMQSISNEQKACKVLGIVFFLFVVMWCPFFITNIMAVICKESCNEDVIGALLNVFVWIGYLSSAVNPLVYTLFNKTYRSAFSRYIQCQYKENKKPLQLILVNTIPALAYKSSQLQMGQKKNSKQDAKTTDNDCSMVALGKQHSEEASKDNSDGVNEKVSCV
Sequence of Beta-2 adrenergic receptor (Homo sapiens) (P07550 whole entry, looked up): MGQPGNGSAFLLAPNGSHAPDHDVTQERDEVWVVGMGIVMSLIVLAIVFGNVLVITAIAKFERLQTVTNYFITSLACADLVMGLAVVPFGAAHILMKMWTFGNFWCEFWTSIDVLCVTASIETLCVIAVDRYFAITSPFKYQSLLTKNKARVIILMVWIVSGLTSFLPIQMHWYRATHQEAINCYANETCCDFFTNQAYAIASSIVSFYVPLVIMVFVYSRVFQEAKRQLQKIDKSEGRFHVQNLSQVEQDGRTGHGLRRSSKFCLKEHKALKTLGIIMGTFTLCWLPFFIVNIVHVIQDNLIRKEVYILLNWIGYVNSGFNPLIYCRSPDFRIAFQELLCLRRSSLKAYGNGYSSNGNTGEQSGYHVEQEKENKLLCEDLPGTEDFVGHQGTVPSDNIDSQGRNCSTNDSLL
Sequence of D(2) dopamine receptor (Homo sapiens) (P14416 whole entry, looked up): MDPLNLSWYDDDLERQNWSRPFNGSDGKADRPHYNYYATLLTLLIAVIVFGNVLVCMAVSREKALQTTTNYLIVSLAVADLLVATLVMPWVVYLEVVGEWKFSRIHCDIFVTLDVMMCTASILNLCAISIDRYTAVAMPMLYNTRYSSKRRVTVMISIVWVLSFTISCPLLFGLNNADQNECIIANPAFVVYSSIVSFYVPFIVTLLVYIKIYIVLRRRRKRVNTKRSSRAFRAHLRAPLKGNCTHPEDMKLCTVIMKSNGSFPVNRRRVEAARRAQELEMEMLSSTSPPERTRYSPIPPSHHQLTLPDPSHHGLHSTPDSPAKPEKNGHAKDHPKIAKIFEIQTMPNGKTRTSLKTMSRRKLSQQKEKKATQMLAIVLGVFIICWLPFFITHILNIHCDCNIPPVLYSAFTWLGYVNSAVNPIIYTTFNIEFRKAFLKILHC
Sequence of Muscarinic acetylcholine receptor M1 (Homo sapiens) (P11229 whole entry, looked up): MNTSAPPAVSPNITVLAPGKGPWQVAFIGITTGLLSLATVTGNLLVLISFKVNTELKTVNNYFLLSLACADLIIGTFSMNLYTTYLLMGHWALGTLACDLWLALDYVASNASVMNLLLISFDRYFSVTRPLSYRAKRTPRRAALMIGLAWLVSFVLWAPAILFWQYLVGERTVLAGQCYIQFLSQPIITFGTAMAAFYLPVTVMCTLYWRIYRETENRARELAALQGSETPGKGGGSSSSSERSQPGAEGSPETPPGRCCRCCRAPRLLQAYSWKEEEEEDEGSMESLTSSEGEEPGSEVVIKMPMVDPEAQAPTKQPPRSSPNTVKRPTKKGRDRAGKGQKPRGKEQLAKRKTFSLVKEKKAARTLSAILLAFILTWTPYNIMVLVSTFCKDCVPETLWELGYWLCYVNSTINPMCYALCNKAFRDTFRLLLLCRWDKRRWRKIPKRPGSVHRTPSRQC
Sequence of Gonadotropin-releasing hormone receptor (Homo sapiens) (P30968 whole entry, looked up): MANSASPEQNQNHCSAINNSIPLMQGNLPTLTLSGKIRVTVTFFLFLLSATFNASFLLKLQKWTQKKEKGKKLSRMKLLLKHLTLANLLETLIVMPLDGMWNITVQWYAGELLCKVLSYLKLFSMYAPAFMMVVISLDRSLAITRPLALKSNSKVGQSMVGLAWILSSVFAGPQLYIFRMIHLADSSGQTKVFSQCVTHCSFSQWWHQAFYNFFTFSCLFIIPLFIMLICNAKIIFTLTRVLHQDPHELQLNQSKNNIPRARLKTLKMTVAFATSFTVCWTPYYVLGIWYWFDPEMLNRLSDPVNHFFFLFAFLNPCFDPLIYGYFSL
Sequence of KiSS-1 receptor (Homo sapiens) (Q969F8 whole entry, looked up): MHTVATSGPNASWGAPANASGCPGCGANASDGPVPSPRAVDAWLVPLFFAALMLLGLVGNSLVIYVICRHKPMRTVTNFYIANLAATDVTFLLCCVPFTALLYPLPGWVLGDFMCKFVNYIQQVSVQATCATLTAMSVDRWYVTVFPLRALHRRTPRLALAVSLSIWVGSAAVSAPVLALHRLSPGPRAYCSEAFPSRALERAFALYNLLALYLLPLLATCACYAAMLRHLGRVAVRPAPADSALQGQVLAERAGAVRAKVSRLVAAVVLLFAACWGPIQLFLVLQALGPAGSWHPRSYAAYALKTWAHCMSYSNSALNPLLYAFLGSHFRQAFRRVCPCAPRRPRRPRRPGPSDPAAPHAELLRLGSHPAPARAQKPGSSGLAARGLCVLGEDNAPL

| Structure (SMILES) | Potency [1] | Potency [2] | outcome [3] | outcome [4] | Potency [5] | Potency [6] | Potency [7] | Potency [8] | Potency [9] | Potency [10] | Potency [11] | Potency [12] | Potency [13] | Potency [14] | Potency [15] | Potency [16] | Potency [17] | Potency [18] | Potency [19] | Potency [20] |
| --- | --- | --- | --- | --- | --- | --- | --- | --- | --- | --- | --- | --- | --- | --- | --- | --- | --- | --- | --- | --- |
| CNCCC(Oc1ccccc1OC)c1ccccc1 (centres undefined) | inactive | inactive | inactive | inactive | inactive | inactive | inactive | inactive | 16.3 µM (active) | inactive | inactive | inactive | inactive | inactive | – | – | – | – | – | – |
| O=C(Nc1cccc2c(=O)cc(-c3nn[nH]n3)oc12)c1ccc(OCCCCc2ccccc2)cc1 | inactive | inactive | inactive | inactive | inactive | inactive | inactive | inactive | inactive | inactive | – | – | inactive | inactive | inactive | inactive | – | – | – | – |
| S=c1[nH][nH]c(=S)s1 | inactive | inactive | inactive | inactive | inactive | inactive | inactive | inactive | inactive | – | inactive | – | inactive | inactive | inactive | inactive | inactive | inactive | – | – |
| C=CC(=O)OCCOCC(CC)(COCCOC(=O)C=C)COCCOC(=O)C=C | 31.9 µM (active) | inactive | inactive | inactive | inactive | inactive | inactive | inactive | inactive | inactive | – | – | inactive | inactive | – | inactive | – | inactive | – | – |
| CCC(=O)Nc1ccc(O)cc1 | inactive | inactive | inactive | inactive | inactive | inactive | inactive | – | inactive | inactive | inactive | – | inactive | inactive | inactive | inactive | inactive | inactive | – | – |
| Nc1nc2c(ncn2COCCO)c(=O)[nH]1 | inactive | inactive | inactive | inactive | inactive | inactive | inactive | – | – | – | inactive | inactive | inactive | – | inactive | – | inactive | inactive | inactive | inactive |
| Nc1c(CC(=O)O)cccc1C(=O)c1ccc(Br)cc1 | inactive | inactive | inactive | inactive | inactive | inactive | inactive | – | – | – | – | – | – | inactive | inactive | – | – | inactive | – | – |
| CC(C)=CCC/C(C)=C/CC/C(C)=C/CO | inactive | inactive | inactive | inactive | inactive | inactive | inactive | inactive | inactive | inactive | inactive | – | inactive | inactive | inactive | inactive | – | inactive | inactive | – |
| Cc1ccc2oc(CN(Cc3ccccc3)C(=O)Nc3c(F)cc(F)cc3F)c(-c3ccc(Cl)cc3)c2c1 | inactive | inactive | inactive | inactive | inactive | inactive | – | inactive | – | – | – | – | inactive | inactive | inactive | inactive | – | inactive | inactive | inactive |
| CN1CCN(C2=Nc3ccccc3Oc3ccc(Cl)cc32)CC1 | inactive | inactive | inactive | inactive | inactive | inactive | inactive | inactive | inactive | inactive | – | – | inactive | – | inactive | – | inactive | – | – | – |
| C[C@H]1O[C@@H](n2cc(F)c(=O)[nH]c2=O)[C@H](O)[C@@H]1O | inactive | inactive | inactive | inactive | inactive | inactive | inactive | – | – | – | inactive | inactive | inactive | inactive | inactive | – | 15.8 µM (active) | inactive | inactive | inactive |
| FC(F)(F)C(F)(F)C(F)(F)C(F)(F)C(F)(F)C(F)(F)C(F)(F)C(F)(F)Br | inactive | inactive | inactive | inactive | inactive | inactive | inactive | inactive | inactive | inactive | inactive | inactive | inactive | inactive | – | inactive | inactive | inactive | inactive | – |
| O=C(O)c1cccc(N(Cc2cccnc2)c2ccc(OC(F)F)c(OC(F)F)c2)c1 | inactive | inactive | inactive | inactive | inactive | inactive | inactive | inactive | inactive | inactive | – | – | inactive | inactive | inactive | inactive | – | inactive | inactive | inactive |

— PubChem BioAssay (Tox21)
